Assay outcomes from PubChem.
HGIII-sPLA2 inh – Blocks human group III sPLA2 activity; QFRET BODIPY PC-A2 liposome hydrolysis, fluorescence; 370,000 tested, 0.56% active; inhibition, % at 12.2 µM; Q9NZ20;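 active means inhibition above mean plus 3 SD of compounds lying within the high and low control bounds, cut at about 19% in these data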;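 further: 0% = median of test compound wells and 100% = no enzyme DMSO wells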
UBC9 SUMO inh – inhibitors of human SUMOylation (UBC9) | P63279 | AID 2006 | inhibition, % at 35 µM | HTRF SUMOylation assay, SAE1/SAE2 + UBC9, in vitro | 290,000 tested, 0.36% active; in the data active means inhibition above about 50%, passing the limit was not always enough
Target sequence (P63279 whole entry, looked up): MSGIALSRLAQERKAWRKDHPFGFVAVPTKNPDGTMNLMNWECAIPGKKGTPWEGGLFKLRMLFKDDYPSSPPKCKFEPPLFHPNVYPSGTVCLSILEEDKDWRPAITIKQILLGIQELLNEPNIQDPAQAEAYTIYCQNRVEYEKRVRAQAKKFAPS
NR3A LBD binder – modulates the human NR3A ligand-binding domain; AID 1259313; NR3A LBD differential scanning fluorimetry, Tm shift; 0% = protein alone, 100% = glycine-bound protein; Tm shift relative to glycine control, % at 25 µM; 340,000 tested, 2.5% active;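 active means melting temperature shift of at least 10% of the positive control shift, at one fixed dose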
UBC13 polyUb – inhibitors of human UBC13 polyubiquitin chain formation; P61088; TR-FRET; inhibition, % at 20 µM; 330,000 tested, 0.47% active; AID 485273; in the data active means inhibition above about 45%, passing the limit was not always enough
Target sequence (P61088 whole entry, looked up): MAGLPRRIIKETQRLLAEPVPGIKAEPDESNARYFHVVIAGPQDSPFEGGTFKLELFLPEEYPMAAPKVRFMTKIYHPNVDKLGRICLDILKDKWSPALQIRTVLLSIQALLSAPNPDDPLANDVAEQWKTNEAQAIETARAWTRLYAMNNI
* marks the source's active call; other numbers are inactive results; ! = a repeat was not active. This is a sample that favours compounds with a hit; in the whole collection about 3.3% have one here.

What do the screens show for `Cc1ccc2nc(-c3sc4nc(C)ccc4c3N)[nH]c2c1`?
HGIII-sPLA2 inh: 1.5; UBC9 SUMO inh: 6.3; NR3A LBD binder: 25.2*; UBC13 polyUb: -8.6

How did Fc1ccccc1Nc1nc2ccccc2o1 do in these assays?
HGIII-sPLA2 inh: -4.1; UBC9 SUMO inh: 1.5; NR3A LBD binder: 33.9*; UBC13 polyUb: -4.9

What do the screens show for `COc1cccc(CNc2ncnc3ccc(-c4c(C)noc4C)cc23)c1`?
HGIII-sPLA2 inh: 0.7; NR3A LBD binder: -1.1; UBC13 polyUb: inconclusive

Results for COc1ccccc1Cc1nc(-c2ccncc2)no1 ?
HGIII-sPLA2 inh: -0.5; UBC9 SUMO inh: 12.4; NR3A LBD binder: -13.2; UBC13 polyUb: 4.7

What do the screens show for `COc1cccc(Nc2ccc(Nc3cccc(OC)c3)nn2)c1`?
HGIII-sPLA2 inh: -0.4; UBC9 SUMO inh: -18.3; NR3A LBD binder: 33.4*; UBC13 polyUb: 8.7

How did COc1cc(C(=O)O/N=C(\N)c2cccc([N+](=O)[O-])c2)cc(OC)c1OC do in these assays?
HGIII-sPLA2 inh: 11.2; UBC9 SUMO inh: -8.2; NR3A LBD binder: 13.9*; UBC13 polyUb: 4.0

How did O=C(COc1ccccc1Cl)NCCCN1CCOCC1 do in these assays?
HGIII-sPLA2 inh: 1.3; UBC9 SUMO inh: 7.2; NR3A LBD binder: 2.7; UBC13 polyUb: 6.3

What do the screens show for `Cc1sc2nc(COC(=O)CNC(=O)c3ccccc3Cl)[nH]c(=O)c2c1C`?
HGIII-sPLA2 inh: 10.5

What do the screens show for `COc1ccccc1CNC(=O)c1nn(C)c2c1CS(=O)(=O)c1ccccc1-2`?
HGIII-sPLA2 inh: 6.2; UBC9 SUMO inh: -4.0; NR3A LBD binder: 17.7*; UBC13 polyUb: 6.1

What do the screens show for `Cc1cc(/C=C2\C(=O)NN(c3ccccc3)C2=O)c(C)n1-c1ccccc1O`?
HGIII-sPLA2 inh: 0.7; UBC9 SUMO inh: 60.4*; NR3A LBD binder: -7.0; UBC13 polyUb: 0.7

How did C/C(=N\Nc1cccc([N+](=O)[O-])c1)c1cc(F)ccc1O do in these assays?
HGIII-sPLA2 inh: 6.9; UBC9 SUMO inh: 1.2; NR3A LBD binder: 10.4*; UBC13 polyUb: -10.1

How did COc1cccc(/C=N/NC(=O)c2cc(-c3ccccn3)nc3ccccc23)c1O do in these assays?
HGIII-sPLA2 inh: -1.5; NR3A LBD binder: -10.8; UBC13 polyUb: -43.7

Results for COC(=O)c1sc(C(C)(C)C)cc1CS(=O)(=O)c1ccc(Cl)cc1 ?
HGIII-sPLA2 inh: -4.7; UBC9 SUMO inh: -4.9; NR3A LBD binder: -0.1; UBC13 polyUb: 2.0

Results for O=C(Nc1ccc(C(=O)O)cc1)/C(=C\c1ccc2c(c1)OCO2)NC(=O)c1ccccc1 ?
HGIII-sPLA2 inh: -4.4; UBC9 SUMO inh: 4.7; NR3A LBD binder: -0.9; UBC13 polyUb: -3.0

What do the screens show for `Cc1cc(C(C#N)c2ccccc2F)n2ncnc2n1` (configuration not stated)?
HGIII-sPLA2 inh: -3.4; UBC9 SUMO inh: 5.3; NR3A LBD binder: 14.6*; UBC13 polyUb: -10.7

Results for O=C(Nc1ccc(Br)cc1)Nc1ccccc1Cl ?
HGIII-sPLA2 inh: -1.3; UBC9 SUMO inh: 16.0; NR3A LBD binder: 21.0*; UBC13 polyUb: 3.6

How did CC(C)c1nc(SCC(=O)Nc2ccc([N+](=O)[O-])cc2Br)n[nH]1 do in these assays?
HGIII-sPLA2 inh: -7.6; UBC9 SUMO inh: 30.5; NR3A LBD binder: 10.7*; UBC13 polyUb: -15.1

Results for O=C(O[C@H]1CC[C@@]23CCCN2C(=O)CCC[C@H]3C1)N1CCN(c2ccccc2)CC1 ?
HGIII-sPLA2 inh: 4.8

What do the screens show for `O=C(Cc1c[nH]c2ccccc12)Nc1ccc(Nc2cccnc2)c(-c2ccc(-c3ccccc3)cc2F)c1`?
HGIII-sPLA2 inh: 6.1

Results for C/C(=N\NC(=O)c1ccc(NS(=O)(=O)c2cccs2)cc1)c1ccc(C(C)(C)C)cc1 ?
HGIII-sPLA2 inh: -16.5; UBC9 SUMO inh: 9.3; NR3A LBD binder: 14.9*; UBC13 polyUb: -14.7

What do the screens show for `COc1ccc(/C=N/Nc2nc(Nc3ccccc3)nc(N3CCCC3)n2)cc1[N+](=O)[O-]`?
HGIII-sPLA2 inh: -0.4; UBC9 SUMO inh: 28.8; NR3A LBD binder: 25.9*; UBC13 polyUb: -6.8

How did Cc1ccc(C(=O)NC2CCCCN(C(C)C)C2=O)cc1 (configuration not stated) do in these assays?
HGIII-sPLA2 inh: -3.6

Results for COc1cc2ccccc2cc1C(=O)N/N=C/c1ccc2c(c1)OCO2 ?
HGIII-sPLA2 inh: 3.2; UBC9 SUMO inh: 9.1; NR3A LBD binder: 11.5*; UBC13 polyUb: -5.4

Results for CN(C)C(=O)CCc1ccc2c3c([nH]c2c1)[C@]1(CCc2ccccc2)[C@@H](C(=O)N2CCCCC2)C[C@H](CC(=O)NCc2cccc(C(F)(F)F)c2)C(=O)N1CC3 ?
HGIII-sPLA2 inh: 5.3; NR3A LBD binder: 15.2*

Results for O=C(NCC(c1ccccc1)c1ccccc1)[C@H](Cc1c[nH]c2ccccc12)NC1(C(=O)NC2CCCCC2)CCCCCC1 ?
HGIII-sPLA2 inh: -4.5

What do the screens show for `N#Cc1c(SCC(N)=O)nc2c(c1-c1ccc(O)cc1)CCCC2`?
HGIII-sPLA2 inh: -3.4; UBC9 SUMO inh: -5.6; NR3A LBD binder: -5.0; UBC13 polyUb: 17.1

Results for COc1cc(S(=O)(=O)N2CCN(Cc3ccccc3)CC2)ccc1Br ?
HGIII-sPLA2 inh: -9.0; UBC9 SUMO inh: -11.3; NR3A LBD binder: -2.1; UBC13 polyUb: -0.8

What do the screens show for `COC(=O)C1CN(Cc2ccc(C)cc2)CCS(=O)(=O)N1Cc1cn(Cc2ccc(C)cc2)nn1` (configuration not stated)?
HGIII-sPLA2 inh: -10.0

Results for O=C(Nc1cccc(F)c1)c1ccc(S(=O)(=O)N2CCCCC2)cc1 ?
HGIII-sPLA2 inh: -1.3; UBC9 SUMO inh: 8.5; NR3A LBD binder: 16.9*; UBC13 polyUb: 0.6

Results for CC(=O)c1ccc(N2CCN(C(=O)COc3ccccc3F)CC2)c(F)c1 ?
HGIII-sPLA2 inh: -1.7; UBC9 SUMO inh: 4.0; NR3A LBD binder: 10.1*; UBC13 polyUb: -16.7

What do the screens show for `CC(=O)Nc1ccc(C(=O)Nc2ccc(S(=O)(=O)N3CCCCC3)cc2)cc1`?
HGIII-sPLA2 inh: -4.2; UBC9 SUMO inh: -2.0; NR3A LBD binder: 23.3*; UBC13 polyUb: 4.4

What do the screens show for `COC(=O)c1ccc(CNC(=O)c2coc3ccccc3c2=O)cc1`?
HGIII-sPLA2 inh: 8.3; UBC9 SUMO inh: 16.4; NR3A LBD binder: 7.6; UBC13 polyUb: 4.5

How did CCCn1c(=O)c2ccccc2n2c(SCC(N)=O)nnc12 do in these assays?
HGIII-sPLA2 inh: 4.0; UBC9 SUMO inh: 20.3; NR3A LBD binder: -3.0; UBC13 polyUb: 1.8

Results for COc1cc(/C=N/NC(=O)c2cc(-c3ccco3)nc3ccccc23)cc(OC)c1O ?
HGIII-sPLA2 inh: 2.7; UBC9 SUMO inh: 60.1; NR3A LBD binder: -0.1; UBC13 polyUb: 9.4

What do the screens show for `COc1cc(Br)cc(/C=N/NC(=O)Cc2ccc(C(F)(F)F)cc2[N+](=O)[O-])c1O`?
HGIII-sPLA2 inh: -37.9; UBC9 SUMO inh: 19.9; NR3A LBD binder: 25.2*; UBC13 polyUb: -4.6

How did O=C(Nc1cc(Cl)ccc1N1CCOCC1)c1ccc(Br)o1 do in these assays?
HGIII-sPLA2 inh: 6.4; UBC9 SUMO inh: 12.2; NR3A LBD binder: 3.1; UBC13 polyUb: 5.8

How did Clc1ccc(Nc2nc(-c3cccnc3)cs2)cc1 do in these assays?
HGIII-sPLA2 inh: 0.2; UBC9 SUMO inh: 17.0; NR3A LBD binder: 13.0*; UBC13 polyUb: 3.4

Results for CC(C)C[C@H](NC1(C(=O)NCCc2c[nH]c3ccccc23)CCN(C)CC1)C(=O)NCCCc1ccccc1 ?
HGIII-sPLA2 inh: -52.3

Results for COc1ccc(-c2cc(-c3nnc(SCC(=O)Nc4ccc(-c5nc6ccc(C)cc6s5)cc4)n3N)[nH]n2)cc1 ?
HGIII-sPLA2 inh: 2.7

What do the screens show for `Nc1ccc(N2CCCCC2)c(S(=O)(=O)Nc2ccccc2Cl)c1`?
HGIII-sPLA2 inh: -17.5; UBC9 SUMO inh: -3.5; NR3A LBD binder: -5.4; UBC13 polyUb: 13.9
